Test results from the supplement of paper PMC6555819.

How the values were obtained:
Experiment in all cases: PBM binding z-score (relative to random genomic background probes); higher = stronger binding; sequences stand for … in GC…GCGATTGACAGCGTAGAATGAAGG
[1] = system: FXR:RXRa (NR concentration 270 nM, RXRa partner concentration 90 nM)
Method in brief: (§1)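 For binding z-scores, the reference was random background probes on custom Agilent 4×180K protein-binding microarrays. These arrays were incubated 1 h with ligand-free nuclear receptor dimers in PBS pH 7.4, 2% milk, 0.02% Triton X-100, 1 mM DTT, 0.2 mg/mL BSA and 0.4 mg/ml salmon testes DNA. Fluorescence was scanned after antibody detection of each partner (one per run) and regression-normalized.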

[2] = system: LXRa:RXRa (NR concentration 270 nM, RXRa partner concentration 90 nM)
Method in brief: as §1

[3] = system: LXRa homodimer (NR concentration 270 nM)
Method in brief: as §1

[4] = system: LXRb:RXRa (NR concentration 270 nM, RXRa partner concentration 90 nM)
Method in brief: as §1

[5] = system: LXRb homodimer (NR concentration 270 nM)
Method in brief: as §1

[6] = system: PPARa:RXRa (NR concentration 270 nM, RXRa partner concentration 90 nM)
Method in brief: as §1

[7] = system: PPARg:RXRa (NR concentration 180 nM, RXRa partner concentration 90 nM)
Method in brief: as §1

[8] = system: PPARg:RXRa 270nM:90nM, anti-RXR (NR concentration 270 nM, RXRa partner concentration 90 nM)
Method in brief: as §1

[9] = system: PPARg:RXRa 30nM:10nM, anti-RXR (NR concentration 30 nM, RXRa partner concentration 10 nM)
Method in brief: as §1

[10] = system: PPARg:RXRa 90nM:30nM, anti-RXR (NR concentration 90 nM, RXRa partner concentration 30 nM)
Method in brief: as §1

[11] = system: PPARg:RXRa DBDmut IVT, anti-RXR (DBD mutation: RXRa K156A/R161A, NR concentration 270 nM, RXRa partner concentration 90 nM)
Method in brief: as §1

[12] = system: PPARg:RXRa IVT, anti-PPARg (NR concentration 270 nM, RXRa partner concentration 90 nM)
Method in brief: as §1

[13] = system: PPARg DBDmut:RXRa IVT, anti-PPARg (DBD mutation: PPARg1 K132A/R137A, NR concentration 270 nM, RXRa partner concentration 90 nM)
Method in brief: as §1

[14] = system: PPARg DBDmut IVT, anti-PPARg (DBD mutation: PPARg1 K132A/R137A, NR concentration 270 nM)
Method in brief: as §1

[15] = system: PPARg homodimer (NR concentration 180 nM)
Method in brief: as §1

[16] = system: PXR:RXRa (NR concentration 270 nM, RXRa partner concentration 90 nM)
Method in brief: as §1

[17] = system: PXR homodimer (NR concentration 270 nM)
Method in brief: as §1

[18] = system: RARa:RXR (NR concentration 270 nM, RXRa partner concentration 90 nM)
Method in brief: as §1

[19] = system: RARa homodimer (NR concentration 270 nM)
Method in brief: as §1

[20] = system: RARb:RXRa (NR concentration 270 nM, RXRa partner concentration 90 nM)
Method in brief: as §1

Sequence	PBM binding z-score [1]	PBM binding z-score [2]	PBM binding z-score [3]	PBM binding z-score [4]	PBM binding z-score [5]	PBM binding z-score [6]	PBM binding z-score [7]	PBM binding z-score [8]	PBM binding z-score [9]	PBM binding z-score [10]	PBM binding z-score [11]	PBM binding z-score [12]	PBM binding z-score [13]	PBM binding z-score [14]	PBM binding z-score [15]	PBM binding z-score [16]	PBM binding z-score [17]	PBM binding z-score [18]	PBM binding z-score [19]	PBM binding z-score [20]
AGAATGAGGTTATTAATATCAGGGAATTGCGGTC	1.19	1.32	0.394	1.3	-0.0827	2.47	1.54	1.67	0.598	1.35	2.96	2.52	1.52	0.456	0.953	1.27	0.447	1.32	0.74	1.18
TCTTGTAGATTAACAGGAGGTTAAGAAAGATCGA	0.498	1.41	0.483	0.95	-0.0109	1.06	0.145	1.41	2.67	1.89	1.1	0.0101	-0.776	0.403	-0.439	0.578	0.157	1.25	0.212	0.685
ATCTCTAGGTACAGTTCAGTGAAAGATCGATAGA	0.629	0.639	0.57	0.6	1.26	0.51	0.382	0.647	0.518	0.644	0.631	0.726	1.18	1.5	0.523	0.814	0.988	0.458	1.24	0.918
TGTTGTAGATCAAGCAGGTTAAGAAAGCCTGAGT	-0.212	-0.245	-0.47	-0.0172	-0.215	0.282	-0.51	-0.0645	-0.0716	-0.0785	-0.275	0.329	0.0224	-0.646	-0.211	0.13	0.0391	0.16	0.163	-0.116
CGTCCCAGGTCATAGGAGGTCAGTGAAGACAGAT	5.9	6.34	4.26	5.07	0.872	4.83	3.87	4.13	1.16	2.74	1.76	3.65	0.856	0.281	3.83	6.15	2.57	4.89	2.28	4.5
ATAGAAAGGTCGAGGTGAGTATAGAGAAAGGGAA	4.25	3.22	0.369	2.75	0.952	4.36	3.26	3.43	1.67	2.2	0.449	1.99	1.74	0.872	2.34	2.55	0.613	3.6	1.71	4
AGTCAAAGTTCATCTAGGTAACGCAAGATATGCT	6.85	5.91	4.93	3.61	1.83	4.83	6.39	6.35	3.58	5.58	0.815	4.11	1.46	1.49	3.03	5.12	6.5	3.76	1.42	5.03
TCTTGTAGGTCAAGCAGGTTAAGAAAGCCTGAGT	5.29	4.34	1.19	3.44	0.725	5.22	7.42	6.59	4.79	6.42	7.24	8.12	1.76	1.83	1.66	3.63	0.673	3.68	0.596	4.34
TAGCCTAGGTCATGCGGGGCAGTATAGTGTCGGC	3.99	3.24	0.431	2.23	0.295	3.56	2.18	2.41	0.0404	1.28	1.69	3.02	0.874	-0.0244	0.993	2.16	-0.37	2.61	-0.595	3.75
CGAACTAGGTCATCTAGGACAGTGAATACATTGA	4.09	2.49	0.484	2.12	-0.144	4.72	7.33	6.44	3.66	5.7	8.06	8.21	3.51	1.83	2.99	1.73	0.602	2.23	0.753	3.92
TCAGACATGTGAAGGTAACTCAGGTACGCAGTCG	0.329	1.23	-0.167	0.691	-0.43	0.662	0.745	1.37	3.48	2.63	1.82	-0.0574	0.0996	0.0128	-0.0995	0.383	-0.196	0.493	0.114	0.199
TCTTGGAGGACACGAAGGTCAGAGCTTTCCAGAG	1.51	1.47	0.0796	1.27	-0.69	2.1	0.905	2.2	2.51	2.31	2.12	2.46	-0.251	-0.635	0.788	1.93	0.605	1.86	-0.208	3.36
CCGACTGGGGGAGAAAGGTTACCATACCATCCGG	1.31	1.61	0.182	2.9	4.09	3.66	3.97	6.01	4.46	6.42	1.08	2.68	1.16	2.68	1.76	2	0.501	2.74	0.727	1.68
GGTACGAGGGCAAGTTGATAGCAGAGTTTGATGG	0.998	0.455	-0.268	0.434	-0.129	1.02	0.722	0.456	-0.104	0.235	2.1	1.59	-0.734	-1	0.42	1.06	0.796	0.502	0.101	2.75
TCTATTAGTTGAAGGGCAACGGACGAGTCCGTTT	0.568	0.993	0.2	1.07	0.679	1.06	0.0889	2.19	3.6	2.89	2.22	0.812	0.14	0.912	0.894	0.785	1.18	0.778	0.625	1.76
ATTTACGGGTCAACGAGGTTATAGCACGCGTATA	7.58	5.96	2.29	4.93	1.41	6.1	6.73	6.17	3.27	5.21	3.42	4.88	2.57	2.5	2.8	5.6	4.18	5.97	1.69	4.48
CCGACTGGGCCACGAAAGGTCATTGATTCAGTGA	3.33	4.99	3.8	4.13	-0.0773	4.31	3.41	4.06	1.52	3.16	4.66	4.28	-0.928	-1.23	2.39	5.17	0.941	4.89	0.265	3.79
CAGCCTAGATCAGGGCCAGTATAGGAGGAACGTT	-0.83	-0.998	-0.438	-1.08	-1.15	-0.772	0.274	-0.997	-0.386	-0.789	-0.475	-0.568	-0.718	-0.931	-0.197	-0.797	-0.456	-0.741	-0.525	-0.399
TCGAGTAGGTTAGGGGCATACAGAATGGCGTCGA	0.679	0.555	-0.335	0.825	-0.198	1.39	1.04	1.65	1.4	1.6	1.98	1.38	0.000515	-1.13	0.459	0.501	0.171	0.678	-0.124	1.06
ACAGACAGTTGAGTGAAGGTAACTCAGCTGGACG	0.127	-0.141	-0.198	-0.473	-0.26	-0.127	0.557	-0.26	-0.0499	-0.284	-0.279	0.038	-0.108	-0.693	-0.3	-0.386	-0.571	-0.397	-0.00601	-0.0285
AGAATGAGGTTACAAAAGATCAGGGAAACGCTTG	1.59	6.22	-0.11	3.07	0.0675	3.05	2.31	2.26	0.772	1.54	3.87	3.13	1.47	0.745	0.909	1.23	0.246	1.88	-0.148	1.81
ACTAGCAGGCCAGGTTTGGGTCACTCAAACAAAG	-0.191	-0.164	-0.504	0.269	-0.651	0.985	-0.123	0.025	-0.537	-0.199	-0.173	0.446	-0.511	-0.687	0.235	0.351	-0.166	1.17	-0.279	1.32
GATACAGGGTCAGCTAGAGGCCAGAGTGTGGAAA	4.82	3.13	-0.348	2.53	-0.522	4.62	3.38	3.34	0.644	2.07	0.974	2.4	-0.57	-0.662	3.47	3.5	0.00381	4.66	-0.116	4.25
TAGCCTAGGTCATGGGCCAGTAGACCACGCGAAC	4.96	3.57	0.0345	2.2	-0.335	4.38	4.13	3.94	1.03	3.07	1.37	3.63	0.0866	0.107	0.936	1.5	-0.436	2.64	-0.0215	3.92
GATATAGGGTCAAGGCCAGAGTACGCGTATTGAT	7.01	4.58	0.271	3.91	0.188	5.82	6.29	6.2	3.04	5.65	4	4.64	1.73	1.98	3.01	4.14	0.146	4.91	1.13	4.62
GATACAGGGTCAACGCCAGAGTACGCGTATTGAT	7	4.57	-0.128	3.91	0.0606	5.69	6.17	5.78	2.67	4.5	3.53	4.25	0.296	0.699	2.98	4.11	0.215	5.05	0.72	4.7
TAGCCTTGGTCATGGGCCAGTATACCACGCGAAC	-0.772	-0.685	-0.571	-0.54	-1.16	-0.311	0.351	-0.0225	-0.592	-0.107	-1.28	0.113	-0.568	-0.717	-0.713	-0.329	-0.952	-0.342	-1.21	0.734
AGTCAAAGTTCATCTAGGTAACGTAGGATATGCT	6.48	6.18	5.41	3.66	1.7	4.7	6.41	6.28	3.31	5.55	1.16	3.96	1.76	1.26	2.37	5.12	7.16	3.89	1.67	4.85
